# Assay outcomes deposited in PubChem BioAssay by National Center for Advancing Translational Sciences (NCATS).
# RORg inh: ROR gamma (mouse) transcription inhibition; P51450; Drosophila S2 Gal4-RORgamma UAS-luciferase reporter, 20 h; Potency, µM (top dose mostly 53.6 µM), inactives show at the top dose activity change, negative = inhibition, actives largely listed as inhibitors; 5.4% of 310,000 active; AID 2551; further: nearly all actives have a fitted effect of over 60% in size
# Target sequence (P51450 whole entry, looked up, the tested form may be a part): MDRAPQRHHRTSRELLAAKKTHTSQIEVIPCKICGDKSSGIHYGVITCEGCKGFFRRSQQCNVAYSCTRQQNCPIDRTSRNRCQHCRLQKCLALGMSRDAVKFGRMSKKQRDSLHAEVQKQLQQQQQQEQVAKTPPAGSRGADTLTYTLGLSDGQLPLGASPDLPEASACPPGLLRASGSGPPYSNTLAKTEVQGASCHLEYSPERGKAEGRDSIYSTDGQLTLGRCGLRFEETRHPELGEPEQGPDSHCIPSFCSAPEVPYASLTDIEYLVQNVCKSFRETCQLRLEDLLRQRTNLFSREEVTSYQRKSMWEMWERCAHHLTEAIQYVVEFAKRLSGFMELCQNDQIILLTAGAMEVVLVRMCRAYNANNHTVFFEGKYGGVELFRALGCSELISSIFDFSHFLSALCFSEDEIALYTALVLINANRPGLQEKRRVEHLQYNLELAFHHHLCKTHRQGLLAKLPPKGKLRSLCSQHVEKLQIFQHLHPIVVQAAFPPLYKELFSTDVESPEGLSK
#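 In this cell-based reporter format, copper sulfate (700 uM final) drives Gal4–ROR gamma fusion expression from a metallothionein promoter in Drosophila Schneider cells; compounds preincubated 1 hr, reporter read after 20 hr at ambient temperature.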
# Sfp inh: inhibitors of Bacillus subtilis Sfp phosphopantetheinyl transferase | Q9F4F7 | Biochemical Sfp PPTase activity, qHTS | Potency, µM, without a hit: largest response in the series, negative = inhibition, hits mostly inhibitors | 3.5% of 310,000 active | AID 1490;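 further: the enzyme is Sfp with the accession as filed and its product quenches rhodamine fluorescence; 0% = enzyme reaction without inhibitor and -100% = no enzyme wells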
#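 Step 1, compound plus 15 nM Sfp-PPTase, 15 min, room temperature. Step 2, add rhodamine-CoA (5 uM) and BHQ-2-YbbR (12.5 uM). Step 3, read 525/598 nm fluorescence at 0 and 30 min.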
# PLK1 PBD inh: inhibitors of human PLK1 polo-box domain binding; P53350; Plk1 PBD binding of FITC phosphopeptide, fluorescence polarization; Potency, µM, for inactives: max response, negative = inhibition, most hits filed as inhibitors; 2.8% of 360,000 active; AID 720504; further: series mostly up to about 57 µM; nearly all actives have a fitted effect of over 65% in size
# ALDH1A1 inh: inhibitors of human aldehyde dehydrogenase 1A1 | P00352 | Purified ALDH1A1, NADH fluorescence, propionaldehyde substrate | Potency, µM (highest dose often 75.3 µM), without a hit: at the top dose activity, negative = inhibition, usual class: inhibitors | 7.3% of 220,000 active; active means well fitted inhibition curve with a large enough effect, not every such curve was filed as active; inconclusive means small, poorly fitted or top-dose-only effect, or another doubt; inactive means no such curve, though single readings can be large or run the other way;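 further: plate controls were no enzyme wells and a reference inhibitor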
# VP16 counter: Gal4-VP16 reporter inhibition counter-screen; Potency, µM (top dose mostly 53.6 µM), for the others: at the highest dose activity, negative = inhibition, most hits filed as inhibitors; AID 2546; 3.5% of 310,000 active; Drosophila S2 Gal4-VP16 UAS-luciferase, luminescence, 20 h;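 further: Gal4-VP16 expression switched on by copper sulfate through the metallothionein promoter; nearly all actives have a fitted effect of over 50% in size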
# * hit, by the source's call; ? = inconclusive; nt = no result given; [ ] = dose if it differs, or a comment. An excerpt weighted towards active compounds, which were near 12% of everything screened. Unless noted, the call rests on the fitted dose curve; in most records, active means well fitted curve in the direction sought with a large enough effect; inconclusive means small, poorly fitted or top-dose-only effect, or another doubt; inactive means no such curve, though single readings can be large; an effect the other way counts as inactive or inconclusive. Unless noted, on the % scale 0 is the no-effect control and ±100 the full control effect; potency means the concentration at half of the fitted maximal effect.
SMILES,RORg inh,Sfp inh,PLK1 PBD inh,ALDH1A1 inh,VP16 counter
CCOc1ccc(/C=C2\SC(=S)N(CCC(=O)O)C2=O)cc1,1.1µM*,8%,-11%,nt,-3%
COc1ccc(C)cc1S(=O)(=O)Nc1cccc(C)c1,-18%,20%,0%,8%,0%
Cc1cccc(N2CCN(C(=O)C3CCC(CNS(=O)(=O)c4cccs4)CC3)CC2)c1C (stereo unspecified),?,12%,-1%,nt,11µM*
CC(C)(C)N1C(=O)c2ccccc2NC(=O)C1C(=O)NCc1ccco1 (stereo unspecified),nt,nt,1%,nt,nt
Cc1ccc(S(=O)(=O)NN=C2CCC(C(C)(C)C)CC2)cc1[N+](=O)[O-] (stereo unspecified),-33%,-8%,-25%,6.3µM*,-5%
O=C(COC(=O)c1ccccc1O)NCCCc1ccccc1,5%,-9%,30µM*,7%,-15%
C=CCSc1nc(-c2ccc3c(c2)OCO3)cc(C(F)(F)F)c1C#N,-12%,18µM*,-6%,?,-1%
COc1cc([N+](=O)[O-])ccc1NC(=O)C1C2C=CC(C2)C1C(=O)O (stereo unspecified),-18%,32µM*,-3%,nt,-11%
COC(=O)N/N=C/c1ccc(-c2cccc(Cl)c2)o1,39%,-24%,-14%,-9%,-12%
CC(C)CCSc1nc2c(c(=O)[nH]c(=O)n2C)n1CCCc1ccccc1,12%,-11%,-1%,1%,-49%
C=C(C)C(O)/C=C/C=C/c1ccccc1 (stereo unspecified),31%[10 µM],3%,nt,-13%[13.5 µM],8%[10 µM]
CC(NC(=O)c1ccc2ccccc2n1)c1ccc(Br)cc1 (stereo unspecified),0%,-24%,-14%,nt,-4%
Nc1nnc(SC2CCCC2)s1,22%,11%,27µM*,-7%,-8%
CC1Cc2ccccc2N1C(=O)COC(=O)Cn1nnc(-c2ccccc2)n1 (stereo unspecified),-15%,18%,-5%,0.71µM*,4%
NC(Cc1ccc(C(F)(F)F)cc1)c1csc(Nc2ccc(S(N)(=O)=O)cc2)n1 (stereo unspecified),nt,nt,3%,nt,nt
COc1ccccc1/C=C/C(=O)NC(=S)NCC1CCCO1 (stereo unspecified),2.8µM*,1%,-15%,?,?
N=C1Sc2ccccc2C2=NCCCN12,nt,nt,nt,10µM*,nt
CC(=O)C[C@H](c1ccc([N+](=O)[O-])cc1)c1c(O)c2ccccc2oc1=O,4%[2.98 µM],22%,nt,11%[20.9 µM],-4%[17 µM]
CN(C(=S)NC(=O)/C=C/c1ccc(F)cc1)C1CCCCC1,1.3µM*,-14%,-23%,?,2.5µM*
Nc1ncnc2c1ncn2[C@@H]1O[C@H](COP(=O)(O)OP(=O)(O)OC[C@H]2OC(O)[C@H](O)[C@@H]2O)[C@@H](O)[C@H]1O (stereo partly specified),nt,16%,nt,-5%,nt
Cc1ccc(C(=O)NC(=S)Nc2cccc(NC(=O)c3ccccc3Cl)c2)cc1[N+](=O)[O-],5.6µM*,4%,-12%,13µM*,4µM*
CC(C)(C)[C@@H]1CCC(=O)N(CC[C@H](Sc2ccccc2)c2ccccc2)CC1,21%,-30%,-14%,nt,1%
CCn1cc(C(=O)NCc2ccccc2OC)c(=O)c2cc(S(=O)(=O)N(C)C)ccc21,28%,-6%,-15%,3.2µM*,2%
COc1ccc(C(=O)C2CCCN(C(=O)c3noc4c3CCCC4)C2)c(C)c1 (stereo unspecified),13%,4%,-16%,5µM*,-12%
N#CC1=C(N)Oc2cc(N)ccc2C1c1ccc(Cl)cc1 (stereo unspecified),-9%,-8%,3%,nt,1%
SMILES,RORg inh,Sfp inh,PLK1 PBD inh,ALDH1A1 inh,VP16 counter
COc1ccccc1NC(=O)C(C(C)C)N1C(=O)c2ccccc2C1=O (stereo unspecified),-8%,-1%,-1%,nt,-10%
CS(=O)(=O)N(CC(=O)NCCSC1CCCCC1)c1ccc2c(c1)OCO2,19%,-8%,-5%,?,-1%
CC(C)N1CCC(C)(C(=O)Nc2ccc(Cl)c(Cl)c2)C1 (stereo unspecified),nt,nt,-13%,nt,nt
COc1ccccc1NC1=Nc2cccc3cccc1c23,?,9%,-1%,nt,9%
O=C(NC1=NCCS1)c1cc(-c2cccnc2)nc2ccccc12,11µM*,15%,-2%,-6%,-1%
Cc1ccc(CNc2ccc([N+](=O)[O-])cc2C(N)=O)cc1,nt,nt,2%,nt,nt
CCN(CC)CCC(c1cc(OC)c(OC)c(OC)c1)c1c(OC)cc(OC)c2c1OC(=O)CC2c1ccc(N(C)C)cc1 (stereo unspecified),31%,4%,nt,nt,-3%
CC(C)=CCC/C(C)=C/CO/N=C1/C[C@@H](O)[C@@H](O)[C@@H]2[C@H]3C(=O)N(c4ccc(F)cc4F)C(=O)[C@@H]3CC[C@@H]12,0%[10 µM],24%,nt,-4%[13.5 µM],-8%[10 µM]
CC(N=C1NS(=O)(=O)c2ccccc21)c1ccccc1 (stereo unspecified),-5%,5%,24µM*,3%,-1%
CCOC(=O)NC(O)C(=O)c1ccc(F)cc1 (stereo unspecified),-9%,11%,-10%,22µM*,2%
Cc1ccc(S(=O)(=O)n2nc(C)c(C#N)c2N)cc1,0%,-1%,27µM*,-5%,3%
Cc1ccc(C)c(C(O)c2ncc(-c3ccc(F)cc3)[nH]2)c1 (stereo unspecified),nt,nt,-9%,nt,nt
C=CCN1C(c2cccc(C(F)(F)F)c2)=CS/C1=C(/C#N)c1nnc(N2CCOCC2)n1-c1ccccc1,?,-29%,-12%,14µM*,-16%
CN1C(CC(=O)Nc2ccc(Cl)cc2Cl)c2ccccc2CC1(C)C (stereo unspecified),-20%,8%,1%,nt,?
CCc1ccc(C(C)NC(=S)NC2CCCCC2)cc1 (stereo unspecified),2.2µM*,11%,-9%,nt,3.2µM*
COC(=O)c1ccccc1S(=O)(=O)NNC(=O)C1COc2ccccc2O1 (stereo unspecified),nt,nt,-19%,nt,nt
Cc1cccc2cc(C#N)c(NCCNC(=O)COc3ccccc3)nc12,?,50µM*,-11%,?,?
CN(C)c1ccc(C(=S)N2CCN(C(=S)Nc3ccccc3)CC2)cc1,-30%,19%,-3%,?,2%
COc1ccc(S(=O)(=O)Cc2ccc(C(=O)N3CCCC3)o2)cc1,29%,-6%,-4%,?,-2%
CC(C)CNC(=S)NNC(=O)c1csc2c1CCCC2,7.1µM*,15%,-6%,-3%,?
CN1CCN(S(=O)(=O)c2ccc(NC(=S)NC(=O)c3ccc(Cl)cc3)cc2)CC1,3.2µM*,22µM*,19µM*,-10%,?
COc1ccc(Cl)cc1NC(=S)NC1CCCC1,10µM*,2%,-6%,nt,7.1µM*
